Reference: PubChem BioAssay (Tox21)
A number with no mark means an inactive call. Records with an inconclusive call do not appear. The source made the active and inactive calls. The call rests on the fitted dose curve; in most records, active means well fitted curve in the direction sought with a large enough effect in the repeat runs; inconclusive means weak or mixed curves; inactive means no such curve, though single readings can be large; an effect the other way counts as inactive or inconclusive.

test system: not listed separately; experiment: Caspase-3/7 induction in CHO-K1 cells by small molecules, qHTS assay (AID 1346980); details: CHO-K1 caspase-3/7 induction, Caspase-Glo luminescence, 17 h; series mostly up to 92.4 µM; caspase-3/7 activation: at the top concentration; further: nearly all actives have a fitted effect of over 15% in size
Outline: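 Luminescent Caspase-Glo 3/7 read (30min, room temperature) quantified apoptosis induction. Cells were wild-type CHO-K1, treated with compound for 17hr at 37 C and 5% CO2.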
On the % scale 0 is the no-effect control and ±100 the full control effect; potency means the concentration at half of the fitted maximal effect.

Structure (SMILES)	caspase-3/7 activation	Potency
CC(C=O)Cc1ccc2c(c1)OCO2 (stereo not given)	-0.527%	
CCOP(=O)(OCC)OP(=O)(OCC)OCC	0.0792%	
CSc1ccc(C(=O)C(C)(C)N2CCOCC2)cc1	-0.0551%	
O=c1oc2ccccc2c(O)c1C1CCCc2ccccc21 (stereo not given)	-0.0714%	
NC1=NC(=O)C(c2ccccc2)O1 (stereo not given)	3.02% [at 42.5 µM]	
CNC(=O)Oc1c(C(C)(C)C)cc(C)cc1C(C)(C)C	0.0632%	
O=C1c2ccccc2C(=O)c2ccccc21	2.01% [at 19 µM]	
Cc1ncc2n1-c1ccc(Cl)cc1C(c1ccccc1F)=NC2	0.41% [at 42.5 µM]	
CCCCc1ccc(O)cc1	2.95%	
[Cl][Sn]([Cl])([Cl])[Cl]	0.247%	
O=C(Cc1ccccc1)OCc1ccccc1	0.793%	
CC(C1CC1)C(O)(Cn1cncn1)c1ccc(Cl)cc1 (stereo not given)	1.05%	
O=C1OC(=O)C2C1C1(Cl)C(Cl)=C(Cl)C2(Cl)C1(Cl)Cl (stereo not given)	1.76%	
COC(=O)c1ccccc1S(=O)(=O)NC(=O)N(C)c1nc(C)nc(OC)n1	0.337%	
c1coc(-c2nc3ccccc3[nH]2)c1	-5.04%	
CCOC(=O)CP(=O)(OCC)OCC	0.0443%	
Cc1ncc(CNC(=O)N(CCCl)N=O)c(N)n1	0.279% [at 42.5 µM]	
CCSC(=O)N(CC)C1CCCCC1	0.717%	
CC(N)=S	0.0837%	

Structure (SMILES)	caspase-3/7 activation	Potency
CCCCCCI	2.32%	
CNCC(=O)c1ccc(O)c(O)c1	0.0629% [at 42.5 µM]	
CCOc1nc(C(Cl)(Cl)Cl)ns1	-0.434%	
CN1CCN(C(=O)O[C@H]2c3nccnc3C(=O)N2c2ccc(Cl)cn2)CC1	-0.156% [at 42.5 µM]	
CNC(=O)N(C)c1nc2ccccc2s1	-5.5%	
NC(=S)C(N)=S	-0.552%	
Oc1c(Cl)cccc1Cl	-0.183%	
ClCCCN1CCN(c2cccc(Cl)c2)CC1	0.0069% [at 42.5 µM]	
CCCSP(=O)(OCC)Oc1ccc(Br)cc1Cl (stereo not given)	0.611% [at 42.5 µM]	
CC(=O)CC(c1ccc(Cl)cc1)c1c(O)c2ccccc2oc1=O (stereo not given)	-0.542%	
N#CC(Cl)(Cl)Cl	-0.276%	
CCCCc1c(C)nc(NCC)[nH]c1=O	-0.067%	
O=CNC(N1CCN(C(NC=O)C(Cl)(Cl)Cl)CC1)C(Cl)(Cl)Cl (stereo not given)	-0.0696%	
CCN(CC)C(C)C(=O)c1ccccc1 (stereo not given)	-0.221% [at 42.5 µM]	
N#Cc1c(Cl)cccc1Cl	-0.81%	
N#Cc1ccncc1	-0.738%	
COc1cccc2c1cc([N+](=O)[O-])c1c(C(=O)O)cc3c(c12)OCO3		9.69 µM (active)
COc1cc(OC)nc(Oc2cccc(Oc3nc(OC)cc(OC)n3)c2C(=O)O)n1	4.35%	
CCCCN(CCCCO)N=O	1.63%	

test system: not listed separately; experiment: Caspase-3/7 induction in HepG2 cells by small molecules, qHTS cell viability counter screen (AID 1346981); details: CellTiter-Fluor fluorescence, 17 h; series mostly up to 92.4 µM; activity change, negative = cytotoxicity: at the top concentration; further: nearly all actives have a fitted effect of over 30% in size
Outline: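 Multiplexed with the caspase-3/7 assay: HepG2 cells, 16 hr compound treatment, CellTiter-Fluor viability detection by fluorescence.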

Structure (SMILES)	activity change, negative = cytotoxicity	Potency
CC(C=O)Cc1ccc2c(c1)OCO2 (stereo not given)	9.97%	
CCOP(=O)(OCC)OP(=O)(OCC)OCC	2%	
CSc1ccc(C(=O)C(C)(C)N2CCOCC2)cc1	-2.48%	
O=c1oc2ccccc2c(O)c1C1CCCc2ccccc21 (stereo not given)	1.73%	
NC1=NC(=O)C(c2ccccc2)O1 (stereo not given)	1.7% [at 42.5 µM]	
CNC(=O)Oc1c(C(C)(C)C)cc(C)cc1C(C)(C)C	8.99%	
O=C1c2ccccc2C(=O)c2ccccc21	8.77% [at 19 µM]	
Cc1ncc2n1-c1ccc(Cl)cc1C(c1ccccc1F)=NC2	14.1% [at 42.5 µM]	
CCCCc1ccc(O)cc1	4.84%	
[Cl][Sn]([Cl])([Cl])[Cl]	11.1%	
O=C(Cc1ccccc1)OCc1ccccc1	-6.06%	
CC(C1CC1)C(O)(Cn1cncn1)c1ccc(Cl)cc1 (stereo not given)	3.99%	
O=C1OC(=O)C2C1C1(Cl)C(Cl)=C(Cl)C2(Cl)C1(Cl)Cl (stereo not given)	13.4%	
COC(=O)c1ccccc1S(=O)(=O)NC(=O)N(C)c1nc(C)nc(OC)n1	-12.6%	
c1coc(-c2nc3ccccc3[nH]2)c1	1.72%	
CCOC(=O)CP(=O)(OCC)OCC	4.63%	
Cc1ncc(CNC(=O)N(CCCl)N=O)c(N)n1	0.321% [at 42.5 µM]	
CCSC(=O)N(CC)C1CCCCC1	2.31%	
CC(N)=S	0.121%	

Structure (SMILES)	activity change, negative = cytotoxicity	Potency
CCCCCCI	-0.562%	
CNCC(=O)c1ccc(O)c(O)c1	0.794% [at 42.5 µM]	
CCOc1nc(C(Cl)(Cl)Cl)ns1	4.36%	
CN1CCN(C(=O)O[C@H]2c3nccnc3C(=O)N2c2ccc(Cl)cn2)CC1	2.6% [at 42.5 µM]	
CNC(=O)N(C)c1nc2ccccc2s1	0.0308%	
NC(=S)C(N)=S	13.7%	
Oc1c(Cl)cccc1Cl	0.382%	
ClCCCN1CCN(c2cccc(Cl)c2)CC1	-3.33% [at 42.5 µM]	
CCCSP(=O)(OCC)Oc1ccc(Br)cc1Cl (stereo not given)	-0.759% [at 42.5 µM]	
CC(=O)CC(c1ccc(Cl)cc1)c1c(O)c2ccccc2oc1=O (stereo not given)	-7.75%	
N#CC(Cl)(Cl)Cl	-1.91%	
CCCCc1c(C)nc(NCC)[nH]c1=O	0.662%	
O=CNC(N1CCN(C(NC=O)C(Cl)(Cl)Cl)CC1)C(Cl)(Cl)Cl (stereo not given)	-1.63%	
CCN(CC)C(C)C(=O)c1ccccc1 (stereo not given)	2.76% [at 42.5 µM]	
N#Cc1c(Cl)cccc1Cl	5.67%	
N#Cc1ccncc1	5.12%	
COc1cccc2c1cc([N+](=O)[O-])c1c(C(=O)O)cc3c(c12)OCO3		27.3 µM (active)
COc1cc(OC)nc(Oc2cccc(Oc3nc(OC)cc(OC)n3)c2C(=O)O)n1	4.06%	
CCCCN(CCCCO)N=O	-0.929%	

target: Nuclear receptor subfamily 1 group I member 2 (Homo sapiens) (UniProt O75469); experiment: Human pregnane X receptor (PXR) small molecule agonists, qHTS assay (AID 1346982); details: PXR-Luc HepG2, CYP3A4 luciferase reporter, 24 h; series mostly up to 92.4 µM; activation: at the top concentration; further: nearly all actives have a fitted effect of over 35% in size
Sequence (O75469 whole entry, looked up): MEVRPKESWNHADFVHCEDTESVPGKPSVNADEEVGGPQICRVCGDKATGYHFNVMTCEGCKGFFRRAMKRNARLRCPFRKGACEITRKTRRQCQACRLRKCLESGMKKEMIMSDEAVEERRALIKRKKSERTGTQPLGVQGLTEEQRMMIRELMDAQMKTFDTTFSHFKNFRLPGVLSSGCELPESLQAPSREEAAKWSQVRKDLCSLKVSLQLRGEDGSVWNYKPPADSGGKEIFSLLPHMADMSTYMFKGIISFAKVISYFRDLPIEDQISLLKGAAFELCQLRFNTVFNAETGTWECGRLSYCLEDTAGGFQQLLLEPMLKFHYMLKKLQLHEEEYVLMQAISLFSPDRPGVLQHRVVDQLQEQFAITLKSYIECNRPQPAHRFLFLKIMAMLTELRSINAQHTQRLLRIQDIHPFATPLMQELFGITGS
Outline: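 We seeded PXR-Luc HepG2 cells in assay medium containing 5% charcoal-stripped FBS, added compounds 5 hr later, incubated 24 hr, and read luminescence with ONE-Glo reagent.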

Structure (SMILES)	activation	Potency
CCOP(=O)(OCC)OP(=O)(OCC)OCC	-7.02%	
CNC(=O)Oc1c(C(C)(C)C)cc(C)cc1C(C)(C)C	24.1%	
[Cl][Sn]([Cl])([Cl])[Cl]	1.76%	
O=C(Cc1ccccc1)OCc1ccccc1	3.79%	
CC(C1CC1)C(O)(Cn1cncn1)c1ccc(Cl)cc1 (stereo not given)		27.1 µM (active)
O=C1OC(=O)C2C1C1(Cl)C(Cl)=C(Cl)C2(Cl)C1(Cl)Cl (stereo not given)	-3.84%	
COC(=O)c1ccccc1S(=O)(=O)NC(=O)N(C)c1nc(C)nc(OC)n1	0.66%	
CCOC(=O)CP(=O)(OCC)OCC	10.3%	
Cc1ncc(CNC(=O)N(CCCl)N=O)c(N)n1	-8.64% [at 42.5 µM]	
CCSC(=O)N(CC)C1CCCCC1	-4.26%	
CCCCCCI	2.39%	
CNCC(=O)c1ccc(O)c(O)c1	-4.53% [at 42.5 µM]	
CNC(=O)N(C)c1nc2ccccc2s1		30.6 µM (active)
NC(=S)C(N)=S	-5.42%	
Oc1c(Cl)cccc1Cl	2.72%	
CCCSP(=O)(OCC)Oc1ccc(Br)cc1Cl (stereo not given)		29.7 µM (active)
CC(=O)CC(c1ccc(Cl)cc1)c1c(O)c2ccccc2oc1=O (stereo not given)	9.61%	
N#Cc1ccncc1	7.07%	
CCCCN(CCCCO)N=O	10.3%	
